The results in this text go back to the supplement of paper PMC6555819.

The subject of this assay is PPARg:RXRa IVT, anti-PPARg (NR concentration 270 nM, RXRa partner concentration 90 nM). Briefly: PBM binding z-score (relative to random genomic background probes); higher = stronger binding; sequences stand for … in GC…GCGATTGACAGCGTAGAATGAAGG
Summed up:
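On custom Agilent 4×180K arrays, double-stranded probes with 34-nt variable regions carried direct-repeat seeds, single-nucleotide variants, half-site ablations or random human genomic background. Ligand-free nuclear receptor dimers were applied for 1 h, and binding was read with antibodies against each partner (one per run). Binding z-scores come from regression-normalized fluorescence, with the random background probes as reference.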
In the case of GATACAGGGTCAGCTAGAGTCCAGAGTATGGAAA, the PBM binding z-score was determined as 2.05.

AGGATGAGGTTAAGATCAGGGAAACAGAATACAT showed a PBM binding z-score of 0.973.

In turn, CCGAGTAGGTTATGGGGCATTCGGGCAACGGTGA had a PBM binding z-score of 3.88.

On to TCATAAAGGTAAACAGGTGAAAGTCCGTAAGTTA, for which the PBM binding z-score came to 2.72.

ACAGACAGGGGAGTGAAGGTAACTCAGCTGGACG: the PBM binding z-score is -0.191.

CATACAGGGTCAGCTAGGCGAGAGTAGGGACGGC came in with a PBM binding z-score of 2.05.

Sequence GCGACTGGGGCAAATCAGGTTACCATAAGGTTGG displayed a PBM binding z-score of 3.69.

Take ACTAGCAGGCCAAGTTTGGTTCACTCAAACAAAG: the PBM binding z-score was 0.311.

For CCTAGTTTGTCAAGGTCACACACGCTATAGGTAC, the PBM binding z-score came out at 2.96.

The sequence CCTACTGGGCCAAAAGTCATTGATTCCAATGCTC had a PBM binding z-score of 4.42.

Sequence TCTAGTTGGGCAAAGGTCACACACTCGAAATGCG registered a PBM binding z-score of 5.71.

Sequence TCTCGGAGGACACGAAGCTCAGAGCTTTCCAGAG gave a PBM binding z-score of -0.21.

ATCTCTAGGTAACCAAGTTCAATGAATGCCGAAC gave a PBM binding z-score of 3.19.

In turn, ACTATTAGTTGACTTAGTGCAACCGATACGACGC had a PBM binding z-score of 0.382.

CTCGACAGGTCGTGCTCAGGTGAGTATACCAAAC: the PBM binding z-score was 0.534.

Regarding TCTTGTAAATCAGCAGGTTAAGAAAGCTGGCCAA, the PBM binding z-score was -0.234.

CCGACTGGGGCAGAAAGGTTAACATACCATCCGG showed a PBM binding z-score of 2.39.

Take CCTACTGGGCCATTCAGAGGTCTTTGATCATATG: the PBM binding z-score was found to be 3.47.

Regarding CCTCGGAGGACCACAGGAGGTCAGAGCTGCCAGA, the PBM binding z-score is -0.16.

As to ATCTCTAGGTAAAGAGAGTTCAGTGAATGCAAAT, the PBM binding z-score is 1.38.

Turning to TCTTGGAGATCAACAGGAGGTTAAGAAAGATCGA, the PBM binding z-score came to 0.364.

Take CCTCGGAGGAAAGAAGGTCAGAGCTGTCCGCTTT: the PBM binding z-score was 0.86.

CCTCGGAGGACATAAGGTCAGAGCTGTCCGCTTT had a PBM binding z-score of 0.303.

For the sequence CGTCAAAGTTCAAGGTAAGGTAACAGAAAGCAGC, the PBM binding z-score was determined as 2.04.

For TTACCAAGGTGAAGGTCGTTGTTCCCTCTGTAGA, the PBM binding z-score came out at 3.49.

CAGCCTAGGTCAGGGCCAGTTTAGGAGGAACGTT came in with a PBM binding z-score of 1.79.

The sequence ATGTCTAGGTAACAAGTTCAGTGAAAGAGAGGAC gave a PBM binding z-score of 2.17.

Regarding GGAACGAGGGAATTCGAGTTGATAGCATGGCGAT, the PBM binding z-score is -0.244.

Consider CCTCGGAGGACAACAGGCGGTCAGAGCTGCCAGA, for which the PBM binding z-score was -0.851.

In the case of CCTCGCAGGACAGAAGGTCAGAGCTGTCCGCTTT, the PBM binding z-score worked out at 0.104.

In the case of GCTATTAGTTGAAAGGGCAAGCGAATGATTCTCG, the PBM binding z-score turned out to be 0.54.

For CCTAGCAGGCCAGGGTCACTCAAGCATTTCGCTT, the PBM binding z-score stood at 0.98.

Sequence CGTCCTAGGTCAATGCTAGGTCAGTGAAAGCATT yielded a PBM binding z-score of 3.31.

CCTACAGGGTCAGCTAGGCCAGAGTAGGGACGGC yielded a PBM binding z-score of 1.44.

For TGAATGAGGTTATAAGATCATGGAACGTTGCAAA, the PBM binding z-score came to 2.

Sequence CCTTACGGGTCAAGGTTATAGCACGGGTGGTACG yielded a PBM binding z-score of 3.57.

For the sequence ACAGACATGTGAGTGAAGGTAACTCAGCTGGACG, the PBM binding z-score was -0.467.

With TCTTGTAGATCAACAGGAAGTTAAGAAAGATCGA, the PBM binding z-score worked out at 0.249.

On to TCACGGAGGACACGAAGGTCAGAGCTTTCCAGAG, for which the PBM binding z-score amounted to 0.826.

Take GCTAGTTGGTCAGTAAAAGGTTACACACCGGTCG: the PBM binding z-score is 1.05.
